CYP2C19 inh = human CYP2C19 inhibition; P33261; CYP2C19 Supersomes, luciferin-H EGE luminescence, 30 min; inhibition, % at 5 µM; 96,000 tested, 21% active; AID 778;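 active means CYP2C19 inhibition above a set limit at 5 µM in the primary screen, cut at about 50% in these data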;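 further: plate controls were negative control wells for no effect and 2.5 mM tranylcypromine positive control for full effect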
hDAT+cocaine = human DAT dopamine uptake with cocaine, either direction | Q01959 | LLC-PK1 hDAT cells, [14C]-dopamine uptake with cocaine IC80; actives deviate in either direction | B-score at 10 µM | 110,000 tested, 1.3% active;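 active means Z score or B-score, a plate-position-corrected score, falls beyond the plate's 99.7% confidence bounds, in either direction; inactive means both scores lie inside the 99.7% bounds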;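 further: scored against the spread of the other compound wells on the same plate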
CYP2C9 activ = activators of human CYP2C9; P11712; recombinant CYP2C9, luciferin-H conversion, luminescence; stronger effect = higher value; factor 1 = untreated enzyme, 0 = blocked; AID 1024; activation factor at 5 µM; 96,000 tested, 1.4% active;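 active means activation factor of 2 or more for CYP2C9 at a 5 µM dose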;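 further: 0 = sulfaphenazole-blocked wells and 1 = vehicle-only wells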
CYP2C19 act = cytochrome P450 2C19 (human) activation; P33261; recombinant CYP2C19, luciferin-H EGE luminescence; stronger effect = higher value; 0 = fully inhibited enzyme, 1 = untreated enzyme; activation factor at 5 µM; 96,000 tested, under 10 active;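 active means activation factor of at least 2 at 5 µM in the primary screen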;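 further: 0 = wells with 2.5 mM tranylcypromine and 1 = vehicle-only wells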
D1 mod = allosteric modulators of human D1 dopamine receptor | P21728 | HEK293 D1, CRE-luciferase, dopamine EC30 potentiation; actives deviate in either direction | B-score at 10 µM | 58,000 tested, 5.9% active;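 active means luminescence count or its row- and column-corrected plate score outside the 99.7% band of the plate's sample wells, on either side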
Target sequence (P21728 whole entry, looked up): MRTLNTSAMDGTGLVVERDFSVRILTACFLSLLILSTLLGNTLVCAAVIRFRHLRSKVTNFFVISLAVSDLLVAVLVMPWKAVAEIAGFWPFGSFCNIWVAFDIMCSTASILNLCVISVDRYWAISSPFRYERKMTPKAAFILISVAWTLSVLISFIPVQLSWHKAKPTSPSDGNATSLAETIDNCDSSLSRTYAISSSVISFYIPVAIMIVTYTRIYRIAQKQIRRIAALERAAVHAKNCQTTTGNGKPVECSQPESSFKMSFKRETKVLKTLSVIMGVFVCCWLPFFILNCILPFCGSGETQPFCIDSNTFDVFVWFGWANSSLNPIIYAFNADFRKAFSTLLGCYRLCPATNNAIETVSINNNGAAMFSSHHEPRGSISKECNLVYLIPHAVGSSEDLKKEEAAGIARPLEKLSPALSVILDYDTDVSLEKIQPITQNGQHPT
CYP2C9 inh = blocks human cytochrome P450 2C9; CYP2C9 Supersomes, luciferin-H conversion, luminescence; P11712; 96,000 tested, 20% active; inhibition, % at 5 µM; AID 777;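 active means blocking of liver enzyme CYP2C9 beyond about 50% at 5 µM, limit read from the data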
Active calls of the source: *; nt = no result given. Rows were chosen to be rich in hits. Some 28% of all compounds tested hit in one or more screens of this group.

SMILES	CYP2C19 inh	hDAT+cocaine	CYP2C9 activ	CYP2C19 act	D1 mod	CYP2C9 inh
Cc1ccccc1-c1noc(CCC(=O)NCC2CCCO2)n1 (stereo not drawn)	-0.3	-0.0391	0.9	1	nt	10.9
O=C(CN1CC(c2ccccc2)CC1=O)OCc1ccccc1F (stereo not drawn)	88.3*	0.146	0.4	0.1	0.604	55.9*
O=C(CN(C1CCCCC1)C1CCCCC1)N1CCc2ccccc2C1	75.7*	0.915	0.3	0.2	nt	65.2*
CCC(=O)N1CCN(c2ccccc2NC(=O)COc2ccccc2Cl)CC1	87.3*	-0.159	0.1	0.1	0.495	93.5*
Cc1nc2c(C(=O)O)cnn2c(C)c1Cc1ccccc1F	-9.1	0.208	1.2	1.1	-0.592	-19.2
O=C(Nc1ccc(-c2csc(Nc3ccccc3)n2)cc1)c1cc([N+](=O)[O-])cc(C(F)(F)F)c1	nt	1.17	nt	nt	nt	nt
COc1ccc(Br)cc1C(=O)Nc1cccc(-c2nnc(-c3ccco3)o2)c1	nt	0.556	nt	nt	-0.024	nt
CCOc1c(C(=O)CC)cc2c(C)cc(=O)oc2c1C	nt	0.21	nt	nt	nt	nt
COC(=O)C1Cc2c([nH]c3ccccc23)CN1 (stereo not drawn)	71.1*	0.791	1.1	0.3	1.36	-9.2
CCN1CCN(C(=O)Nc2ccccc2OC)CC1	nt	-0.366	nt	nt	nt	nt
Clc1ccc(-c2nnc3cccc(Cl)n23)c(Cl)c1	38.9	nt	1	0.6	nt	3.8
CN(C)/C=N/c1cnc(C(=O)c2ccc(Cl)cc2)n1C	59.7*	0.498	0.7	0.4	-0.792	31.6
CC(=O)C[C@H]1c2ccccc2S(=O)(=O)N1c1ccccc1	nt	-1.25	nt	nt	nt	nt
CSc1nc(N2CCOCC2)c2c(c1C#N)CCCCC2	47.1	-1.05	0.2	0.5	0.287	78.6*
COc1cc(C(=O)Nc2ccc3c(c2)OCCO3)ccc1OC(C)C	55.4*	0.983	0.9	0.4	0.11	10.1
Cc1nc2ncnn2c(C)c1CCC(=O)NCc1ccco1	9.8	0.147	1	0.9	1.24	1.7
Cc1ccc(C(C)NC(=O)c2ccco2)cc1C (stereo not drawn)	48.2	0.234	2.2*	0.5	0.629	-119.9
COc1ccc(OC)c(S(=O)(=O)N2CCC(C(=O)Nc3cccc(C(F)(F)F)c3)CC2)c1	47.8	0.342	1.2	0.5	-1.09	-21.4
CCOC(=O)c1c(C)[nH]c(C)c1C(=O)COC(=O)[C@@H](NC(=O)c1ccccc1OCC)C(C)C	100.4*	1.53	0	0	nt	98.5*
COc1cccc2cc(-c3nc(-c4cccs4)cs3)c(=O)oc12	42.7	-0.836	0.2	0.6	-2.39*	83.2*
Cc1ccc2c(c1)c(C)c(C)n2CC(O)Cn1nc(C)c(Br)c1C (stereo not drawn)	97.1*	0.28	0	0	1.11	95.7*
CC1CCCCC1NC(=O)CN1CCC(O)(c2ccc(F)cc2)CC1 (stereo not drawn)	6.5	0.8	0.9	0.9	-0.022	7.6
COc1cc(NC(=O)c2ccco2)c(OC)cc1NC(=O)CCC(=O)Nc1cccc(C)c1C	19.8	0.705	0.7	0.8	-0.56	34.6
Cc1cc(C)cc(N(CC(=O)N2CCN(Cc3ccccc3)CC2)S(=O)(=O)c2c(C)noc2C)c1	-10.1	-0.994	1	1.1	-0.216	-4.4
Cc1cc(C)cc(NC(=O)c2ccc(CSc3nnc(C)s3)cc2)c1	35.5	-0.83	2*	0.6	nt	-98.4
SMILES	CYP2C19 inh	hDAT+cocaine	CYP2C9 activ	CYP2C19 act	D1 mod	CYP2C9 inh
Cc1c(C#N)c2ccccc2n1CC(=O)NCc1ccccc1	nt	0.361	nt	nt	nt	nt
C[C@@H]1CCC[C@H](C)N1NC(=O)c1ccc(Cl)c(S(N)(=O)=O)c1	nt	1.13	nt	nt	-0.113	nt
CN(C)c1nc(Cl)cc(N2CCOCC2)n1	3.3	-0.19	1.7	1	nt	-71.3
O=C(Cn1ncc2c1-c1ccccc1OC2)Nc1nc2ccccc2s1	45.9	-0.673	0.4	0.5	-0.231	55.3*
COc1ccc(NC(=O)c2cccnc2N2CCCCC2)cc1	nt	1.02	nt	nt	nt	nt
Cc1cc(C)c(C(=O)CSc2n[nH]c(=O)n2C2CC2)cc1C	52.0*	-0.044	0.2	0.5	-0.525	76.9*
C=C(C)CSc1nnc([C@@H](NC(=O)OC(C)(C)C)C(C)CC)o1 (stereo partly drawn)	83.0*	-0.666	0.5	0.2	-0.868	52.0*
CCc1ccc(N/C(SCc2ccccc2C)=C(/C#N)C(=O)NCc2ccco2)cc1	57.1*	2.11	0.4	0.4	nt	63.6*
O=C(NC1CCCc2ccccc21)C1CCN(C(=O)c2sccc2-n2cccc2)CC1 (stereo not drawn)	15.2	0.136	0.6	0.8	-0.000916	39.3
N/C(=N\OC(=O)C(c1ccccc1)c1ccccc1)c1ccccn1	nt	-0.0772	nt	nt	nt	nt
CC(C)(C)OC(=O)NCCCC1=CC2=CC(=O)C(C)(OC(=O)C3CCCC3)C(=O)C2=CO1 (stereo not drawn)	nt	0.382	nt	nt	nt	nt
CC(C)(C)n1nc2c(c1NC(=O)c1ccc(S(=O)(=O)N3CCCC3)cc1)CSC2	-11.2	0.242	0.6	1.1	-1.02	35.8
Cc1cc2ccc(C)c(C)c2nc1SCC#N	3.5	-0.627	0.9	1	-0.403	10.4
CCCc1cc(=O)n2[nH]c(-c3ccc(OC)cc3)nc2n1	5.3	0.27	0.8	0.9	nt	15.3
OCCN1CCN(c2ncnc3c2sc2nc(N4CCOCC4)c4c(c23)CCC4)CC1	83.9*	0.339	0.2	0.2	2.63	78.6*
CC(C)c1cc(-c2cc(-c3ccccc3)on2)nc(NC2CCCC2)n1	nt	-0.324	nt	nt	nt	nt
CCCSc1nc(N2CCOCC2)c2c(c1C#N)CCCC2	58.6*	0.611	0.1	0.4	nt	92.9*
N#Cc1c(N)sc2c1CCN(CCc1ccccc1)C2	nt	1.49	nt	nt	nt	nt
Cc1c(NS(=O)(=O)c2ccc3c(c2)n(C)c(=O)n3C)c(=O)n(-c2ccccc2)n1C	-18.6	0.928	1	1.2	0.794	2.3
Cc1ccc(S(=O)(=O)c2c(C)cc(C)nc2Oc2cccc(C(F)(F)F)c2)cc1	59.0*	0.529	0.5	0.4	nt	46.5
Cc1cc(C)c2cc(CN(Cc3cccnc3)C(=O)c3ccc(F)cc3)c(Cl)nc2c1	51.8*	1.35	0.5	0.5	nt	45.7
O=C(CN(C1CCCCC1)S(=O)(=O)c1ccc(Cl)cc1)N1CCOCC1	3.0	-0.217	0.7	1	nt	26.8
O=S(=O)(Nc1nc2ccccc2[nH]1)c1ccc(Cl)cc1	58.0*	-0.439	0.9	0.4	-0.0783	5.7
CS(=O)(=O)NCCSCc1c(F)cccc1Cl	22.2	-0.0737	0.8	0.8	-2.61	15.5
O=C(Nc1cccnc1)c1cc(-c2ccc3c(c2)OCO3)on1	3.2	-0.497	1	1	-3.75	2.7

Screening results: PubChem BioAssay, several laboratories
